These results are taken from PubChem BioAssay (EPA / NIEHS).

The target of experiment [1] is human Peroxisome Proliferator-activated Receptor delta (PPARd), PPARD (gene 5467) (UniProt Q03181). Nature of the experiment: ATG_PPARd_TRANS: Attagene TRANS-FACTORIAL HepG2 Assay for human Peroxisome Proliferator-activated Receptor delta (PPARd) (AID 2283002). The procedure, abridged:
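Cell-based TRANS reporter: HepG2, transient MRTU transfection, 24 h exposure. Readout = reporter mRNA (RT-PCR/CE, 6-FAM). Gain-of-signal fit vs DMSO control.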

Read-out in experiment [2]: Intercellular Adhesion Molecule 1 (ICAM1), ICAM1 (gene 3383)
The experiment in a line: BSK_3C_ICAM1: BioMAP Diversity Plus: 3C Assay for Intercellular Adhesion Molecule 1 (ICAM1) Biomarker Activity (AID 2283003; active = hit-call score of the fitted dose curve at least 0.9, where 1 is the maximum; inactive = score below 0.9). The conditions noted are these: primary human endothelial cells (HUVEC); actives raise or lower the signal. In short, it runs like this:
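HUVEC primary cells stimulated under 3C conditions; ICAM1 measured by ELISA 24 h after compound dosing. Curves fitted bidirectionally against the DMSO baseline. Overt cytotoxicity checked by SRB staining of parallel cultures.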

The target in experiment [3] is Nuclear receptor subfamily 1 group I member 2 (Homo sapiens) (UniProt O75469). The experiment in a line: ATG_PXR_TRANS: Attagene TRANS-FACTORIAL HepG2 Assay for human Pregnane X Receptor (PXR) (AID 2283008). In short, it runs like this: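 HepG2 cells transiently transfected with multiple reporter units, here a PXR-GAL4 chimera driving a GAL4-UAS reporter; 24 h compound exposure. Reporter mRNA measured by RT-PCR, FAM labelling and capillary electrophoresis; gain of signal fitted against DMSO baseline.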
Sequence of Nuclear receptor subfamily 1 group I member 2 (Homo sapiens) (O75469 whole entry, looked up, the tested form may be a part): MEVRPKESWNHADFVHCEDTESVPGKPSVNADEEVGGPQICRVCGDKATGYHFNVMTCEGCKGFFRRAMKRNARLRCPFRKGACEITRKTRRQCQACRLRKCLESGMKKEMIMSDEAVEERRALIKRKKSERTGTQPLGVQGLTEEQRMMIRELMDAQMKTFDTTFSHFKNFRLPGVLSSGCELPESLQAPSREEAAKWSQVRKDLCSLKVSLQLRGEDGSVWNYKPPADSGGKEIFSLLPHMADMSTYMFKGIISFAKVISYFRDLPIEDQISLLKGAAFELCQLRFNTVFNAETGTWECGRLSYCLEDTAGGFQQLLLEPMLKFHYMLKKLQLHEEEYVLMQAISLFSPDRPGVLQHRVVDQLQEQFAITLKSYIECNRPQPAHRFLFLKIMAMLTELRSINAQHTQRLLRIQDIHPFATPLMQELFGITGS

Experiment [4] has as its target human RAR-related Orphan Receptor beta (RORb), RORB (gene 6096) (UniProt Q92753). Nature of the experiment: ATG_RORb_TRANS: Attagene TRANS-FACTORIAL HepG2 Assay for human RAR-related Orphan Receptor beta (RORb) (AID 2283010). The procedure, abridged: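 HepG2 cells transiently transfected with GAL4-UAS reporter units expressing chimeric NR-Gal4 protein; reporter mRNA measured 24 h after dosing by RT-PCR, 6-FAM labelling and capillary electrophoresis. Gain-of-signal fitted relative to DMSO baseline.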

Experiment [5] deals with Peroxisome proliferator-activated receptor gamma (Homo sapiens) (UniProt P37231). The experiment in a line: ATG_PPARg_TRANS: Attagene TRANS-FACTORIAL HepG2 Assay for human Peroxisome Proliferator-activated Receptor-gamma (PPARg) (AID 2283007). In short, it runs like this:
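Transient transfection of HepG2 with GAL4-UAS-driven reporter units; chemical dosing 24 h; total RNA → oligo(dT) RT → PCR with reporter primers → 6-FAM primer extension → HpaI digest 2 h 37 C → capillary electrophoresis. Positive direction vs DMSO.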

Experiment [6] addresses human Retinoic Acid Receptor beta (RARb), RARB (gene 5915) (UniProt P10826). Nature of the experiment: ATG_RARb_TRANS: Attagene TRANS-FACTORIAL HepG2 Assay for human Retinoic Acid Receptor beta (AID 2283004). In short, it runs like this:
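HepG2, transient MRTU transfection, NR–Gal4 chimera, 24 h treatment; RT-PCR plus CE fluorescence detection of reporter mRNA; gain of signal vs DMSO.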

In experiment [7] the target is Retinoic acid receptor alpha (Homo sapiens) (UniProt P10276). Nature of the experiment: ATG_RARa_TRANS: Attagene TRANS-FACTORIAL HepG2 Assay for human Retinoic Acid Receptor alpha (RARa) (AID 2283005). The procedure, abridged: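 Reporter transcripts, measured by RT-PCR with fluorescent labeling and capillary electrophoresis after 24 h dosing, reflect activity of an exogenous human RARa–GAL4 fusion in transiently transfected HepG2. Fitted for increase relative to DMSO.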
Sequence of Retinoic acid receptor alpha (Homo sapiens) (P10276 whole entry, looked up, the tested form may be a part): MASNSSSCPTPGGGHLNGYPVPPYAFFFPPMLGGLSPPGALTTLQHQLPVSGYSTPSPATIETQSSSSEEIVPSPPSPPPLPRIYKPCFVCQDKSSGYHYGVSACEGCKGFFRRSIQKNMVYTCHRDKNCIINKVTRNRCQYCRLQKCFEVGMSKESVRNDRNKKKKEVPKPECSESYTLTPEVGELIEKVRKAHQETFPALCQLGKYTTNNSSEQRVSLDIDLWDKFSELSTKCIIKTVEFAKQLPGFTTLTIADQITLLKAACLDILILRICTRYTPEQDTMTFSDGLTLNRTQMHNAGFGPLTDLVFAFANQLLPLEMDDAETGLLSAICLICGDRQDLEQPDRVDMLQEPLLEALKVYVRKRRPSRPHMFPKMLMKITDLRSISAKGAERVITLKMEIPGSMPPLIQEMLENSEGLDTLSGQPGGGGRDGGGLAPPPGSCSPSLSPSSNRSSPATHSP

The target of experiment [8] is human Retinoic Acid Receptor gamma (RARg), RARG (gene 5916) (UniProt P13631). Nature of the experiment: ATG_RARg_TRANS: Attagene TRANS-FACTORIAL HepG2 Assay for human Retinoic Acid Receptor gamma (RARg) (AID 2283009). The procedure, abridged:
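HepG2 transiently transfected with GAL4-UAS reporter units and chimeric NR-Gal4 constructs; 24 h compound exposure. Reporter mRNA quantified by RT-PCR, FAM labeling, HpaI digestion and capillary electrophoresis; gain-of-signal versus DMSO.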

The nature of experiment [9]: BSK_3C_Proliferation: Cell Proliferation Assessment in the BioMAP Diversity Plus: 3C Assay (AID 2283006; active = hit-call score of the fitted dose curve at least 0.9, where 1 is the maximum; inactive = score below 0.9;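 for AC50: potency may reflect either rise or fall in cell number versus DMSO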). The conditions noted are these: primary human endothelial cells (HUVEC). The procedure, abridged: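 Subconfluent HUVEC (3C system) cultured with chemical; relative cell number read at 48 h by sulforhodamine B total-protein staining (0.1% SRB after 10% TCA fixation, 560 nm). Bidirectional fit relative to DMSO.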

Results filed as inconclusive are left out. Active and inactive are the calls of the source. Rule for the calls, unless noted: active = hit-call score of the fitted dose curve at least 0.9, where 1 is the maximum; inconclusive = response in the unintended direction; inactive = score below 0.9.

Sequence of human Retinoic Acid Receptor gamma (RARg), RARG (gene 5916) (P13631 whole entry, looked up, the tested form may be a part): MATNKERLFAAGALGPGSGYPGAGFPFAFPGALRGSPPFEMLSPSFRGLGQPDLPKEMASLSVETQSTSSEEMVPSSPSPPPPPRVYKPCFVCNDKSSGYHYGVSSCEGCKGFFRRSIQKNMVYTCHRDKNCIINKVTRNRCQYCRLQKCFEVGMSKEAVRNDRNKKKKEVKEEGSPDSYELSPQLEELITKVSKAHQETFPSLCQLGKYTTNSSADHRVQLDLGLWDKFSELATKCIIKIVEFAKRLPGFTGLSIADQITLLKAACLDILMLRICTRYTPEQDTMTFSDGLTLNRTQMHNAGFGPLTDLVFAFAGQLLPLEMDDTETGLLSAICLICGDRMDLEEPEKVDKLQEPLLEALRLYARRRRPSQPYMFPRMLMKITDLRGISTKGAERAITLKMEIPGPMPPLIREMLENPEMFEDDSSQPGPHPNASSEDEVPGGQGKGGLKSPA
Sequence of human Retinoic Acid Receptor beta (RARb), RARB (gene 5915) (P10826 whole entry, looked up, the tested form may be a part): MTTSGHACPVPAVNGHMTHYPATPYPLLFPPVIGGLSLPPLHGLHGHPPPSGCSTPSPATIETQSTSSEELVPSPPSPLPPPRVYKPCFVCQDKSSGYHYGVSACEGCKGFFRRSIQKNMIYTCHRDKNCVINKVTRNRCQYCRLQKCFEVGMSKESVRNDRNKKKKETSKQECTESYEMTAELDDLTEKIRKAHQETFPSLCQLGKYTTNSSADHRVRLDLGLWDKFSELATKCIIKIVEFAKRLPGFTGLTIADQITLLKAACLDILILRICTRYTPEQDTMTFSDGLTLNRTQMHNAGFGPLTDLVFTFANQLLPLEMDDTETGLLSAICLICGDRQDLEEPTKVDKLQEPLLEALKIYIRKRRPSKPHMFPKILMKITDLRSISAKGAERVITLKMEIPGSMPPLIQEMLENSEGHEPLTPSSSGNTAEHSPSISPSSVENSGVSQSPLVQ
Sequence of human RAR-related Orphan Receptor beta (RORb), RORB (gene 6096) (Q92753 whole entry, looked up, the tested form may be a part): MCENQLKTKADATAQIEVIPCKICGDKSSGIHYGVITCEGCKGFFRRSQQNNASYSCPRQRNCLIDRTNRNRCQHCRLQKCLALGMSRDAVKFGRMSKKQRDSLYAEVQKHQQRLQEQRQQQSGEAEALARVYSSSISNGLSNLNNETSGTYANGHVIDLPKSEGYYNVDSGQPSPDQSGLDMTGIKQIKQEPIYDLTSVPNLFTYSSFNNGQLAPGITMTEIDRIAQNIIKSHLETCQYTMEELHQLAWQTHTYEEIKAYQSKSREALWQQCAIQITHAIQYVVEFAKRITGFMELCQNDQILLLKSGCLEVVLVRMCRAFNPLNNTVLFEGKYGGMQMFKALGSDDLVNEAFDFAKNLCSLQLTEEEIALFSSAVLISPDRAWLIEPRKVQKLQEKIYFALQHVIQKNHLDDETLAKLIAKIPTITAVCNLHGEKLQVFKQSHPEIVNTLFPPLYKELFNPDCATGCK
Sequence of Peroxisome proliferator-activated receptor gamma (Homo sapiens) (P37231 whole entry, looked up, the tested form may be a part): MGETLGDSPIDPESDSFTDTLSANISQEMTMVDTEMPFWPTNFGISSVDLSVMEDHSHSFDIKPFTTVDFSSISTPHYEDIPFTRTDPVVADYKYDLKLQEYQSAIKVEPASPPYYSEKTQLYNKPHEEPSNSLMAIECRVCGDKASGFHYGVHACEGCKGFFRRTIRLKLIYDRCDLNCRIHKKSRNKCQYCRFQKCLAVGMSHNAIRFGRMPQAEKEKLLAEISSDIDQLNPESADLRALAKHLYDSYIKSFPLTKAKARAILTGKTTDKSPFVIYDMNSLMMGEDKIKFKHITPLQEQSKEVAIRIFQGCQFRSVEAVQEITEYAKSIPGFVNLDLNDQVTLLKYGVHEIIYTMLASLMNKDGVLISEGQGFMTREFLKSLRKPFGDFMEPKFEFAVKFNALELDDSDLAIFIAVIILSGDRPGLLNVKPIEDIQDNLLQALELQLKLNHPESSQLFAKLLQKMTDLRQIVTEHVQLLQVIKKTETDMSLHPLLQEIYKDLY
Sequence of human Peroxisome Proliferator-activated Receptor delta (PPARd), PPARD (gene 5467) (Q03181 whole entry, looked up): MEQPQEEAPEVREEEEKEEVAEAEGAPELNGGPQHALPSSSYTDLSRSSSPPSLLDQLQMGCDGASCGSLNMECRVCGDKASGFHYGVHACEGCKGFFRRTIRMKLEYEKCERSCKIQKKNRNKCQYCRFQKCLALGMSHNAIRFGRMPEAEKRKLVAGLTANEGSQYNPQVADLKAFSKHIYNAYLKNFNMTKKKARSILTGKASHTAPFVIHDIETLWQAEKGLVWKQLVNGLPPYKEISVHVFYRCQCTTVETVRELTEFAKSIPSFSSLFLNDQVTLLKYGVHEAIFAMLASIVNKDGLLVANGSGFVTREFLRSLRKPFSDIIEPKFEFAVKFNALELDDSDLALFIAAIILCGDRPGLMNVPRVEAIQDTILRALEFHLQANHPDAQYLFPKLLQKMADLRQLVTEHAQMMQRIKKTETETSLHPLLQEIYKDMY

The AC50 is the midpoint of the concentration-response curve, whichever way the signal moves. In the case of `Cc1ccc(O)c(C(C)(C)C)c1`, the compound was classed as inactive in experiment [1] and in experiment [4]. The values for the half-maximal activity concentration (AC50) in experiment [2] and in experiment [3] were 33.7 µM (active) and 19.1 µM (active), respectively.
Turning to `CCN(CC)c1ccc2c(-c3ccccc3C(=O)O)c3ccc(=[N+](CC)CC)cc-3oc2c1`, in [1], the compound was classed as inactive. In addition, the AC50 in [5] is 30.4 µM (active); in [3], 0.335 µM (active).
`COC(C(=O)O)c1ccccc1` (stereo unspecified): the compound was classed as inactive in experiment [1], in experiment [5] and in experiment [3].
As for `CCCCC/C=C/C=C/C=O`, the compound was classed as inactive in experiment [1], in [3] and in experiment [4]. For the same compound, the AC50 in experiment [2] was 32.8 µM (active); in [5], 9.8 µM (active).
As to `OCCCCCO`, the compound was called inactive in [1], in [5] and in [3].
Take `O=[N+]([O-])c1ccc(Nc2ccc(Nc3ccccc3)c(S(=O)(=O)O)c2)c([N+](=O)[O-])c1`: the call in experiment [1] and in [4] was inactive. Moreover, the figures for the half-maximal activity concentration (AC50) in experiment [5] and in [3] were 17.9 µM (active) and 22.9 µM (active), respectively.
In the case of `C=CC[N+](C)(C)CC=C`, the outcome in experiment [1], in [6], in experiment [7], in experiment [3], in experiment [8] and in experiment [4] was inactive.
For `CNC(=O)Oc1ccc2c(c1)[C@]1(C)CCN(C)[C@@H]1N2C`, the call in experiment [1], in [5] and in [3] was inactive.
With `Cc1c(Cl)c(=O)oc2cc(O)ccc12`, the compound was classed as inactive in [1] and in experiment [3]. Further, the half-maximal activity concentration (AC50) in experiment [5] is 100 µM (active).
Regarding `CCOc1ccccc1OCC`, the compound was classed as inactive in experiment [1], in experiment [5] and in experiment [3].
Consider `CC1=CCC2C(C1)C2(C)C` (stereo unspecified), for which the call in experiment [1] and in experiment [5] was inactive. Besides, in experiment [3], the AC50 was 10.7 µM (active).
In the case of `COc1cccc(OC)c1`, the compound was classed as inactive in experiment [1] and in [5].
As to `CC(=O)c1c(C)cc(C(C)(C)C)cc1C`, the call in experiment [1], in [6], in [7], in experiment [5], in experiment [3] and in experiment [8] was inactive.
Regarding `CC(C)=CCC/C(C)=C/COC=O`, the outcome in [1], in experiment [5] and in experiment [3] was inactive.
For `O=C1OC2(c3cc(Br)c(O)c(Br)c3Oc3c2cc(Br)c(O)c3Br)c2c(Cl)c(Cl)c(Cl)c(Cl)c21`, the result in experiment [1] and in experiment [4] was inactive. In addition, the values for the AC50 in [2], in experiment [5] and in [3] were 7.39 µM (active), 34.7 µM (active) and 4.84 µM (active), respectively.
Consider `CC(=O)C(=O)O`, for which the outcome in experiment [1], in experiment [6], in experiment [3] and in experiment [4] was inactive.
Consider `[Ca+2]`, for which the compound was classed as inactive in experiment [1], in [7] and in [3].
Regarding `CC(C)=CCC[C@](C)(O)[C@@H]1CC=C(C)CC1`, the compound was classed as inactive in [1], in experiment [6], in experiment [7], in experiment [5], in experiment [8] and in experiment [4]. The AC50 in [3] is 15 µM (active).
`COC(=O)OC`: the compound was classed as inactive in [1] and in [3].
Take `OCCN1CCNCC1`: the result in experiment [1] and in experiment [4] was inactive.
Turning to `CN(C)C(=N)N=C(N)N`, the result in experiment [1], in experiment [3] and in experiment [8] was inactive.
In the case of `CCC(C)(O)CCC=C(C)C` (stereo unspecified), the call in experiment [1], in experiment [3] and in experiment [4] was inactive.
As to `O=C(O)c1ccc([N+](=O)[O-])cc1`, in [2], the outcome was inactive.
On to `Clc1nc(C(Cl)(Cl)Cl)c(Cl)c(Cl)c1Cl`, for which the result in experiment [1] and in experiment [4] was inactive. In [3], the concentration at half-maximal activity (AC50) was 21.2 µM (active).
Take `BrC1CCC(Br)C(Br)CCC(Br)C(Br)CCC1Br` (stereo unspecified): the outcome in experiment [2], in experiment [5] and in experiment [4] was inactive. Further, in [3], the concentration at half-maximal activity (AC50) was 2.86 µM (active).
On to `CN1[C@@H]2CC(OC(=O)[C@H](CO)c3ccccc3)C[C@H]1[C@@H]1O[C@@H]12` (stereo partly specified), for which the compound was classed as inactive in [1], in experiment [5], in [3] and in experiment [4].
Consider `CC(CC(C)(C)C)CC(C)(C)CC(C)(C)C` (stereo unspecified), for which the compound was called inactive in experiment [1] and in experiment [4].
Consider `CC(=O)C(C)=O`, for which the compound was called inactive in experiment [1] and in experiment [3].
Take `CC(c1cc2ccccc2s1)N(O)C(N)=O` (stereo unspecified): the outcome in experiment [1] and in [3] was inactive.
As for `CC1(C)[C@H]2CC[C@]1(C)[C@H](O)C2`, the call in experiment [1], in experiment [3] and in experiment [4] was inactive.
Take `CN(CCOc1ccc(CC2SC(=O)NC2=O)cc1)c1ccccn1` (stereo unspecified): the outcome in experiment [2] was inactive. Further, the AC50 is 7.9 µM (active) in [9] and 5.11 µM (active) in [3].
With `Nc1cccc(S(=O)(=O)c2cccc(N)c2)c1`, the compound was called inactive in [1], in [5], in experiment [3] and in experiment [4].
Take `O=P(c1ccccc1)(c1ccccc1)c1ccccc1`: the outcome in [2], in experiment [9] and in experiment [5] was inactive. Also, in experiment [3], the AC50 was 0.325 µM (active).
Take `COc1ccnc(CS(=O)c2nc3cc(OC(F)F)ccc3[nH]2)c1OC` (stereo unspecified): the call in [1], in experiment [5], in [3] and in [4] was inactive.
For `CCCC1CCC(=O)O1` (stereo unspecified), the result in [1], in [3] and in experiment [4] was inactive.
In the case of `CC(C)(C)NC(N)=O`, the compound was called inactive in experiment [1] and in experiment [3].
Regarding `COC(=O)c1ccc(C)cc1`, the outcome in experiment [2], in experiment [9] and in [4] was inactive. The AC50 in experiment [3] was 9.06 µM (active).
Consider `CC(=O)Nc1ccccc1O`, for which the result in [2], in experiment [5] and in experiment [3] was inactive.
For `O=C(O)c1cn(-c2ccc(F)cc2)c2cc(N3CCNCC3)c(F)cc2c1=O`, the result in experiment [2] and in experiment [9] was inactive.
Take `CNC[C@H](O)c1cccc(O)c1`: the result in [2], in [6], in experiment [3], in experiment [8] and in experiment [4] was inactive.
For the compound `COc1cc(C=O)ccc1OC(=O)C(C)C`, the result in [2], in [6], in experiment [5], in experiment [3] and in experiment [4] was inactive.
Turning to `C[Si](O[Si](C)(C)C)O[Si](C)(C)C`, the result in experiment [1] and in [3] was inactive.
Regarding `CN(C)c1ccc(O)c2c1C[C@H]1C[C@H]3[C@H](N(C)C)C(=O)C(C(N)=O)=C(O)[C@@]3(O)C(=O)C1=C2O`, the compound was called inactive in experiment [1], in [3] and in experiment [4].
On to `CC(=O)Nc1ccc(C)cc1C`, for which the call in experiment [1], in experiment [3] and in [4] was inactive.
For the compound `C[C@]12CC[C@H]3[C@@H](CCC4=CC(=O)CC[C@@]43C)[C@@H]1CC[C@@H]2C(=O)CO`, the compound was classed as inactive in experiment [1]. For the same compound, the half-maximal activity concentration (AC50) in [3] was 2.12 µM (active).
Turning to `CCCOCC(C)O` (stereo unspecified), the call in experiment [1], in [3] and in experiment [4] was inactive.
As to `Cc1ccc(C=O)s1`, the compound was classed as inactive in experiment [1], in experiment [3] and in experiment [4]. The concentration at half-maximal activity (AC50) in experiment [5] is 32.8 µM (active).
For the compound `O=Cc1ccc(F)cc1`, the outcome in [1], in [5], in experiment [3] and in experiment [4] was inactive.
